Screening data as filed in PubChem BioAssay.
bovine MsrA act: activators of bovine methionine sulfoxide reductase A; activation, % at 10.6 µM; purified bovine MsrA, absorbance read-out; hit rate 0.3% among 360,000; in the data active means activation above about 7.5%;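 further: 0% = vehicle and 100% = reference activator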
MOR-DOR ag: OPRM1-OPRD1 heterodimerization agonism; P35372+P41143; cells, luminescence; activation, % at 9.3 µM; hit rate 0.3% among 340,000; in the data active means activation above about 18%;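 further: 0% = vehicle-treated cells and 100% = reference agonist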
HTR5A inv ctr: counter-screen for OPRM1-OPRD1 inverse agonists: human HTR5A inverse agonism; inhibition, % at 9.3 µM; P47898; hit rate 0.083% among 340,000; HTR5A cell line, luminescence; in the data active means inhibition mostly above about 23%, no sharp cut-off; inactive means mostly below about 18%;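 further: 0% = cells with DMSO and 100% = no-cell wells with DMSO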
Target sequence (P47898 whole entry, looked up): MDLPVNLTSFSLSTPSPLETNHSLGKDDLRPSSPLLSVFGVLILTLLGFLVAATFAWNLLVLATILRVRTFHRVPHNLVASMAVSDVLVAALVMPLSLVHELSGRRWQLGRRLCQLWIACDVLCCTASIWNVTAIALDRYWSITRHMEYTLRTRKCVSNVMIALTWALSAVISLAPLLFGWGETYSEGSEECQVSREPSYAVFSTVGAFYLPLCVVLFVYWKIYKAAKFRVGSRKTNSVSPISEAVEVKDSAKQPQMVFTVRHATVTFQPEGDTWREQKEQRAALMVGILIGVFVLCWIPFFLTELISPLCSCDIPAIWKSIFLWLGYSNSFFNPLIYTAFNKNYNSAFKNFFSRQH
HTR5A ag ctr: activates human HTR5A in OPRM1-OPRD1 agonist counter-screen; P47898; HTR5A agonist assay, luminescence, cell-based; activation, % at 9.3 µM; hit rate 0.61% among 340,000; AID 504692; in the data active means activation mostly above about 9.5%, no sharp cut-off; inactive means mostly below about 7.6%;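 further: 0% = cells with vehicle only and 100% = reference agonist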
MsrA inh: inhibits bovine methionine sulfoxide reductase A | purified bovine MsrA, absorbance read-out | inhibition, % at 15.5 µM | hit rate 0.75% among 360,000 | AID 651718; in the data active means inhibition above about 4.5%;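 further: 0% = vehicle wells with enzyme and 100% = reference inhibitor wells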
MOR-DOR inv ag: inverse agonist of human OPRM1-OPRD1 heterodimerization; P35372+P41143; cell-based MOR-DOR heterodimer luminescence, inverse agonism; inhibition, % at 9.3 µM; hit rate 0.21% among 340,000; AID 504357; in the data active means inhibition above about 22%, passing the limit was not always enough;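 further: 0% = cells with DMSO and 100% = wells without cells with DMSO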
Active calls of the source: *; x = not tested or not shown. Only some compounds are listed: those with a hit (about 1.9% of all), similar ones and a draw of the others.

SMILES	bovine MsrA act	MOR-DOR ag	HTR5A inv ctr	HTR5A ag ctr	MsrA inh	MOR-DOR inv ag
Cc1cccc(C)c1NC(=O)C(=O)NCCc1c[nH]c2ccccc12	-4	-2	-12	0	-1	9
CCN(CC)CCn1c2c(c(SCC(=O)Nc3nc4ccccc4s3)nc1=O)CCC2	-2	0	15	-5	0	1
O=C1CC2c3cc(-c4cc5ccccc5o4)ccc3CCN2C(=O)CN1Cc1ccccc1 (stereo not given)	x	x	x	x	2	x
CC1=Nc2cc(C(=O)NCCCN3CCOCC3)ccc2Sc2c(C)ccc(C)c21	-2	-2	-2	10.0*	2	9
Cc1cc(N2CCOCC2)nc2ccc(NC(=S)N3CCCCC3C)cc12 (stereo not given)	-9	3	-33	12*	1	-22
C(=N\n1cncn1)/c1ccc(N2CCOCC2)cc1	-18	1	-13	5	5.3*	-7
CC1=C(C)/C(=N\OS(=O)(=O)c2ccccc2)C=CC1=O	-13	62*	19	3	x	-331
O=c1cc(CN2CCCC2)c2ccccc2o1	x	x	x	x	1	x
CC(=O)c1cc(-c2ccccc2)n(CC(=O)N2CCCCC2)c1C	-15	0	-38	12*	2	0
COCc1cc(C)nc(OCC(=O)N/N=C/c2ccc(O)cc2O)c1C#N	-3	-3	-9	-4	4.5*	14
Cc1ccc(C)c(NC(=O)C(=O)NCCc2c[nH]c3ccccc23)c1	-3	0	-20	-1	1	1
COc1cc2c(cc1OC)C(c1cccc(OC)c1OC)CC(=O)N2 (stereo not given)	-5	-4	1	0	0	19
CCc1cc2c(nc1CC)CCCN2C	x	x	x	x	0	x
CCCC(=O)Nc1ccc2c(c1)nc(CN1CCN(C(=O)OCC)CC1)n2CC	-2	-2	-34	9.8*	0	11
CS(=O)(=O)c1ccc2nc(NC(=O)c3ccc(Cn4cc(Br)cn4)o3)sc2c1	-7	-1	-2	4	5.4*	7
CCN(CC(=O)Nc1c(F)cccc1F)C(=O)CC1CCCC1	1	-3	-29	11*	-1	17
CCN(C(=O)CSc1ncccc1C(=O)OC(C)C)c1cccc(C)c1	-2	-1	-13	11*	1	5
COc1ccc(N2C(=O)c3n[nH]c(C)c3C2c2cccc(C(F)(F)F)c2)cc1 (stereo not given)	x	x	x	x	0	x
Cc1cc(C)cc(NC(=O)C(=O)NCCc2c[nH]c3ccccc23)c1	0	5	-37	14*	1	-28
Cc1cc(Nc2nc3ccccc3nc2Cl)n(-c2ccc([N+](=O)[O-])cc2)n1	-9	-1	38*	-8	-2	8
CCN(CC)CCn1c(SCC(=O)Nc2ccc3c(c2)CCC3)nc2ccccc2c1=O	-3	-1	12	12*	0	4
CCCNC(=O)Cc1c(OC)ccc2cc(Br)ccc12	-14	3	-46	13*	0	-18
COc1ccccc1CCn1cnc(-c2ccc(F)cc2)c1C(C)C	x	x	x	x	-1	x
COc1ccc(-n2nnnc2-c2cccnc2)cc1	-14	3	-20	10*	-1	-17
COc1ccc2nc(C)cc(N/N=C/c3ccccc3)c2c1	-7	21*	-4	-2	x	-83
SMILES	bovine MsrA act	MOR-DOR ag	HTR5A inv ctr	HTR5A ag ctr	MsrA inh	MOR-DOR inv ag
COc1ccccc1N(CC(=O)NCCSc1ccccn1)S(=O)(=O)c1ccccc1	1	1	-47	12*	0	-10
Cc1cc(C(=O)Nc2nnc(-c3ccccc3)s2)no1	-8	-1	-16	6	4.6*	8
COCCN1CCCc2nc(-c3ccc(F)cc3)ccc21	x	x	x	x	0	x
O=C(CC(Cc1ccccc1)C(=O)O)Nc1ccc(Cl)c(Cl)c1 (stereo not given)	-12	0	-37	10.0*	0	0
COc1cc(NCc2ccccc2)c2ncn(C(C)C)c2c1	-2	-2	2	-1	3	8
COc1ccc(NS(=O)(=O)c2cc(C(=O)O)ccc2C)cc1	-13	-1	-29	12*	2	5
O=C1Nc2ccccc2C1(c1ccccc1)c1ccccc1	0	29*	-64	39*	1	-170
CC(c1ccccc1)n1cc(C(=O)NCC2COc3ccccc3O2)nn1 (stereo not given)	-15	1	-37	12*	0	-4
Cc1c(Nc2nc3ccccc3n3cnnc23)cccc1[N+](=O)[O-]	-3	-3	-25	6	0	13
Cc1cccc(NC(=O)C2=C(O)c3ccccc3N(C)S2(=O)=O)c1	-8	-2	14	-5	2	10
Cc1cc(N2CCN(C(=O)OC(C)(C)C)C[C@H]2C)ccc1N1CC[C@@H](O)C1	x	x	x	x	0	x
CCOC(=O)/C(=C\c1cccnc1)C(=O)c1cc(C(C)=O)c(Nc2ccccc2)s1	-1	-5	24	-7	x	33*
N#CC(c1nc2ccccc2nc1N1CCCC1)S(=O)(=O)c1ccccc1 (stereo not given)	-10	2	-12	3	2	-8
O=C(N[C@H](Cc1ccccc1)C(=O)NCCN1CCOCC1)[C@H]1O[C@@H](n2ccc(=O)[nH]c2=O)[C@H](O)[C@@H]1O	x	x	x	x	0	x
CC(C)CNS(=O)(=O)c1cc(C(=O)OCC(=O)c2ccc3c(c2)OCCO3)c(Cl)cc1Cl	1	0	-7	2	0	2
C=CCN1[C@@H](C)[C@@H](c2ccccc2)Oc2c(Cl)cccc2S1(=O)=O	x	x	x	x	-1	x
CC1CCN(S(=O)(=O)c2ccc(NC(=O)Cn3nnc(-c4ccccc4)n3)cc2)CC1	-2	31*	-42	16*	0	-168
Cc1ccc(/C(O)=C2/C(=O)C(=O)N(CCN3CCOCC3)C2c2ccccn2)cc1 (stereo not given)	-3	-1	-7	-1	0	8
COC(=O)C1=C(C)N(C)C(=NCc2ccc(C(F)(F)F)cc2)NC1c1ccc(Cl)cc1 (stereo not given)	x	x	x	x	-2	x
COc1cc2c(cc1OC)C(c1ccc(OC)c(OC)c1OC)CC(=O)N2 (stereo not given)	-12	-2	-37	10*	0	10
O=S(=O)(c1ccc(C(F)(F)F)cc1)N1CCCc2nc(-c3ccc(F)cc3)ccc21	x	x	x	x	0	x
Cc1ccc(Nc2c(-c3ccccn3)nc3cccc(C)n23)cc1	-5	-7	-3	-5	2	34*
Cc1c(CCOC(=O)CC23CC4CC(CC(C)(C4)C2)C3)sc[n+]1CC(=O)c1ccccc1	0	-3	4	13*	-1	15
O=C(Nc1scc(-c2ccccc2)c1C(=O)O)c1ccccc1Cl	-2	-2	-2	0	0	12
CN(C)C(=O)c1c(NC(=O)c2ccco2)sc2c1CCCCC2	2	-1	2	-1	1	3
O=C(CC(Cc1ccccc1)C(=O)O)Nc1ccccc1 (stereo not given)	-3	-4	-1	0	1	18
